From PubChem BioAssay (Tox21)
Records with an inconclusive call do not appear. Calls of active or inactive are those of the source. Unless noted, calls come from the whole dose curve; as a rule, active = well fitted curve in the direction sought with a large enough effect in the repeat runs; inconclusive = weak or mixed curves; inactive = no such curve, though single readings can be large; an effect the other way counts as inactive or inconclusive.

Columns and labels:
[1] = qHTS assay to identify small molecule agonists of the RXR signaling pathway - cell viability counter screen (AID 1159529); note: nearly all actives have a fitted effect of over 50% in size; note: potency is the fitted concentration of half-maximal effect; for activity change, negative = cytotoxicity: series mostly up to about 77 µM
Summary of the method: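 CellTiter-Glo luminescence gave viability in the wells also read for beta-lactamase. Cells (RXR-alpha-UAS-bla HEK 293T, 2% charcoal-stripped FBS medium) had 5 hr plating, then 16 hr compound exposure at 37 C; tetraoctyl ammonium bromide served as positive control.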

[2] = qHTS assay to identify small molecule antagonists of the retinoid acid receptor (RAR) signaling pathway - cell viability counter screen (AID 1159551); note: nearly all actives have a fitted effect of over 35% in size
Summary of the method: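 Seed C3RL4 cells; next day add compound, then retinol to 1 uM final; incubate 6 h at 37 C; add CellTiter-Glo; read luminescence after 30 min at RT.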

[3] = qHTS assay to identify small molecule agonists of the retinoic acid receptor (RAR) signaling pathway (AID 1159553)
Summary of the method: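 Activation of retinol signaling was monitored via a RARE luciferase reporter in C3RL4 cells. After 6 hr compound treatment at 37 C, detection reagent was added for 30 min at room temperature before luminescence reading.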

[4] = qHTS assay to identify small molecule antagonists of the estrogen related receptor (ERR) signaling pathway (AID 1224819; note: nearly all actives have a fitted effect of over 50% in size; note: potency is the fitted concentration of half-maximal effect;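 for activity change, negative = inhibition: luminescence from an ERR-driven luciferase reporter measured with One-Glo reagent; series mostly up to about 46 µM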)
Summary of the method: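 qHTS in ERR cells, 2,000/well, 1536 format. Cpd (DMSO) added after 6 h settle, 18 h 37 C. One-Glo luminescence, 30 min RT.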

[5] = qHTS assay to identify small molecule agonists of the estrogen related receptor (ERR) signaling pathway (AID 1224820)
Summary of the method: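 ERR reporter cell line (from NTP), 2,000 cells/well, incubated 6 h before compound addition, then 18 h at 37 C. Luminescence measured 30 min after One-Glo reagent at room temperature.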

[6] = tested on: estrogen-related receptor alpha (ERRalpha) with PGC-1alpha coactivator, human; assay: qHTS assay to identify small molecule antagonists of the estrogen related receptor signaling pathway with the pleiotropic PPARgamma coactivator (PGC) (AID 1224821; calls by dose curve; note: nearly all actives have a fitted effect of over 50% in size; note: potency is the fitted concentration of half-maximal effect;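 for activity change, negative = inhibition: series mostly up to about 46 µM; lower luminescence signal means antagonism of PGC/ERR signalling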)
Summary of the method: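 PGC/ERR reporter cell line, plated 6 h before compound addition, then exposed 18 h at 37 °C. Luciferase activity read by luminescence 30 min after One-Glo addition; decrease indicates antagonism.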

[7] = qHTS assay to identify small molecule agonists of the estrogen related receptor signaling pathway with the pleiotropic PPARgamma coactivator (PGC) (AID 1224823)
Summary of the method: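 PGC/ERR reporter cells seeded 6 h, then exposed to compounds (23 nL in DMSO) for 18 h at 37 C. One-Glo luciferase luminescence read after 30 min at room temperature.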

[8] = qHTS assay to identify small molecule antagonists of the estrogen related receptor (ERR) signaling pathway from Tox21 library - cell viability counter screen (AID 1224834); note: nearly all actives have a fitted effect of over 30% in size; note: potency is the fitted concentration of half-maximal effect
Summary of the method: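 CellTiter-Fluor fluorescence measured; ERR cells; 17.5 h compound incubation at 37 C; 30 min reagent step.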

[9] = biological target: Luciferin 4-monooxygenase (Photinus pyralis) (UniProt P08659); assay: qHTS assay to identify small molecule inhibitors of firefly luciferase (AID 1224835); note: nearly all actives have a fitted effect of over 25% in size; note: potency is the fitted concentration of half-maximal effect; for activity change, negative = inhibition: series mostly up to about 120 µM
Luciferin 4-monooxygenase (Photinus pyralis), sequence (P08659 whole entry, looked up): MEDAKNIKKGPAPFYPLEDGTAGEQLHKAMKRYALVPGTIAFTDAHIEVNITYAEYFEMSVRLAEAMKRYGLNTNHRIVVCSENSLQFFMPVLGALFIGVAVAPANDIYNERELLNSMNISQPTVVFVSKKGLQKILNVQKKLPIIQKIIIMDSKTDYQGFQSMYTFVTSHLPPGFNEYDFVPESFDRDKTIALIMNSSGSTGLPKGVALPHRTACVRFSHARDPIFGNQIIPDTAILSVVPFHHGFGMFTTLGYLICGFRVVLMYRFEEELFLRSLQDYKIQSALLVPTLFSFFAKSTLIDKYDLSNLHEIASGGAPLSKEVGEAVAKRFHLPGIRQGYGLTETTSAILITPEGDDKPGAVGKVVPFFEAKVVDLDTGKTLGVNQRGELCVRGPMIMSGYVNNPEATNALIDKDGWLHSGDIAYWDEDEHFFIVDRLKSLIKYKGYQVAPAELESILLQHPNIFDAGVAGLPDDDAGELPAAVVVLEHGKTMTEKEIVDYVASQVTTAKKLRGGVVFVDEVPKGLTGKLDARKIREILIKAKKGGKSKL
Summary of the method: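 Inhibition of purified Photinus luciferase is measured by luminescence. Substrate levels (D-luciferin, ATP) sit at their KM values. Each compound is tested in a concentration series.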

[10] = biological target: Nuclear receptor subfamily 1 group I member 3 (Homo sapiens) (UniProt Q14994); assay: qHTS assay to identify small molecule antagonists of the constitutive androstane receptor (CAR) signaling pathway (AID 1224838);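 note: HepG2 cells stably expressing hCAR with CYP2B6 luciferase reporter stimulated by CITCO; nearly all actives have a fitted effect of over 40% in size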; note: potency is the fitted concentration of half-maximal effect
Nuclear receptor subfamily 1 group I member 3 (Homo sapiens), sequence (Q14994 whole entry, looked up): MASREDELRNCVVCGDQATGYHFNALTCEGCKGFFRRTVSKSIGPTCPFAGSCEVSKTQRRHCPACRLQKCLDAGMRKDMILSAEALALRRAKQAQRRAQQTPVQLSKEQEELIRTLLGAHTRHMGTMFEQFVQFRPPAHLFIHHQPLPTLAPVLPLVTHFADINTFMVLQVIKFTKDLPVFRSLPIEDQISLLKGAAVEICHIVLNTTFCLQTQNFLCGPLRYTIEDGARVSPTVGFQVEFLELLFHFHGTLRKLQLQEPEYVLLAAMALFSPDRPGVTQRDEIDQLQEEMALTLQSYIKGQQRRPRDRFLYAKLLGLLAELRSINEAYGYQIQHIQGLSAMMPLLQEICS
Summary of the method: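 Reporter luminescence was quantified after 24 h exposure of hCAR/CYP2B6-2.2kb double-stable HepG2 cells to compounds at 15 concentrations in the presence of 50 nM CITCO final.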

[11] = qHTS assay to identify small molecule antagonists of the estrogen related receptor signaling pathway with the pleiotropic PPARgamma coactivator (PGC) from Tox21 10K library (AID 1224841; call rule not given here; note: actives are mostly falling curves and most rising ones were filed inactive; nearly all actives have a fitted effect of over 50% in size; note: potency is the fitted concentration of half-maximal effect; for activity, negative = inhibition: series mostly up to about 92 µM)
Summary of the method: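 Each well held 2,000 PGC/ERR cells, pre-incubated six hours (37 C, 5% CO2). Test substances in DMSO were added by pin tool and left for 18 h at 37 C before luciferase detection by One-Glo.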

[12] = qHTS assay to identify small molecule agonists of the estrogen related receptor signaling pathway with the pleiotropic PPARgamma coactivator (PGC) from Tox21 10K library (AID 1224842); note: nearly all actives have a fitted effect of over 15% in size
Summary of the method: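 Luminescence from One-Glo (30 min, room temperature) measured after PGC/ERR cells had 18 h at 37 C with pinned compound (23 nL in DMSO). Cells had been seeded at 2,000 per well and pre-incubated 6 h.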

[13] = biological target: Thyrotropin receptor (Homo sapiens) (UniProt P16473); assay: qHTS assay to identify small molecule agonists of the thyroid stimulating hormone receptor (TSHR) signaling pathway (AID 1224843; calls by dose curve; note: nearly all actives have a fitted effect of over 45% in size)
Thyrotropin receptor (Homo sapiens), sequence (P16473 whole entry, looked up): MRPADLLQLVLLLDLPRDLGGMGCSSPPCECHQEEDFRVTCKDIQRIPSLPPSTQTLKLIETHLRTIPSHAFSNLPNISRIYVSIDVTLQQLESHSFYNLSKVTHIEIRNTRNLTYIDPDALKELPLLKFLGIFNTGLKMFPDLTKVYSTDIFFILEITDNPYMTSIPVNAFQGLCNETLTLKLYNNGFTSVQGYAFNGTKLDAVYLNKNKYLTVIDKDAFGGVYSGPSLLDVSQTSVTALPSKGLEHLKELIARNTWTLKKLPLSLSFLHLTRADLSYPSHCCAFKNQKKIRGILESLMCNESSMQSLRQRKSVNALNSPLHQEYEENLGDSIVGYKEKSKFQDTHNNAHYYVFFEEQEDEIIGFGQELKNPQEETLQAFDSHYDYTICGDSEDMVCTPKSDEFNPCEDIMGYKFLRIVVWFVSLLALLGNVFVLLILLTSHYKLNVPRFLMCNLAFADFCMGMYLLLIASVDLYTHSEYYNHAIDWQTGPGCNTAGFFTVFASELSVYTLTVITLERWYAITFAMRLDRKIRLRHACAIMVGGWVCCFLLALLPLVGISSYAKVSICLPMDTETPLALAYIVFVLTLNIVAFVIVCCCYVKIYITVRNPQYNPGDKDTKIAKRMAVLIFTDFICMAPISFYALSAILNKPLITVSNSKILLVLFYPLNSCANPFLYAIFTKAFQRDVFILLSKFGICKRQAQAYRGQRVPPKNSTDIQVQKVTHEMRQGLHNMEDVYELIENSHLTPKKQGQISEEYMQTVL
Summary of the method: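 Screening of the Tox21 10K collection used HEK293 cells engineered with TSHR at 800 cells per well. After a 30-min room-temperature compound exposure, HTRF cAMP reagents were added and fluorescence recorded 1 h later.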

[14] = qHTS assay to identify small molecule agonists of the hypoxia (HIF-1) signaling pathway - cell viability counter screen (AID 1224844; calls by dose curve; note: nearly all actives have a fitted effect of over 50% in size; note: potency is the fitted concentration of half-maximal effect)
Summary of the method: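 Multiplexed with the HRE beta-lactamase assay, this viability read used CellTiter-Glo luminescence (30 min, RT) on HRE-bla ME-180 cells treated 17 hrs with compounds in 0.5% dialyzed FBS medium.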

[15] = qHTS assay to identify small molecule antagonists of the retinoic acid receptor (RAR) signaling pathway (AID 1159552; note: nearly all actives have a fitted effect of over 50% in size)
Summary of the method: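 Luminescent RARE reporter read-out in C3RL4 cells: 6 hr co-treatment at 37 C of test compounds with retinol at 1 uM final. Cells plated overnight beforehand; luciferase reagent incubated 30 min at room temperature before reading.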

[16] = qHTS assay to identify small molecule agonists of the constitutive androstane receptor (CAR) signaling pathway - cell viability counter screen (AID 1224836); note: nearly all actives have a fitted effect of over 45% in size; note: potency is the fitted concentration of half-maximal effect; for viability change, negative = cytotoxic: series mostly up to about 92 µM
Summary of the method: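 Cell viability multiplexed with the CAR agonist screen: CellTiter-Fluor fluorescence after 23 hr at 37 C. HepG2-CYP2B6-hCAR cells got compounds at 15 concentrations with PK11195 at 0.75 uM final.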

[17] = qHTS assay to identify small molecule antagonists of the constitutive androstane receptor (CAR) signaling pathway - cell viability counter screen (AID 1224837); note: nearly all actives have a fitted effect of over 45% in size; note: potency is the fitted concentration of half-maximal effect; for activity change, negative = cytotoxicity: series mostly up to about 92 µM
Summary of the method: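 Using CellTiter-Fluor, viability is scored in HepG2 cells stably carrying hCAR and a 2.2kb CYP2B6 reporter after 23 hr compound exposure across 15 concentrations, with CITCO present at 50 nM.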

[18] = biological target: Nuclear receptor subfamily 1 group I member 3 (Homo sapiens) (UniProt Q14994); assay: qHTS assay to identify small molecule agonists of the constitutive androstane receptor (CAR) signaling pathway (AID 1224839); note: nearly all actives have a fitted effect of over 15% in size; note: potency is the fitted concentration of half-maximal effect;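 for activation: HepG2 cells stably carrying human CAR and a CYP2B6 luciferase reporter; series mostly up to about 92 µM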
Summary of the method: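 Luminescent ONE-Glo read-out after 24 hr, 37 C exposure of double-stable HepG2-CYP2B6-hCAR reporter cells to a 15-point compound series, in the presence of 0.75 uM PK11195 (final).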

[19] = qHTS assay to identify small molecule antagonists of the estrogen related receptor signaling pathway with the pleiotropic PPARgamma coactivator (PGC) from Tox21 10K library - cell viability counter screen (AID 1224840; active = well fitted cell-killing curve with a large enough effect in the repeat runs, not every such curve was filed as active; note: nearly all actives have a fitted effect of over 40% in size; note: potency is the fitted concentration of half-maximal effect)
Summary of the method: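 Here the PGC/ERR cells serve as a cytotoxicity control: they are exposed to compounds for 17.5 hours at 37 C, and live-cell signal is quantified using CellTiter-Fluor fluorescence.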

[20] = qHTS assay to identify small molecule antagonists of the estrogen related receptor signaling pathway with the pleiotropic PPARgamma coactivator (PGC) cell viability counter screen (AID 1224822;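 note: series mostly up to about 46 µM; viability read after 17.5 h compound exposure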)
Summary of the method: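 Compounds in DMSO, with positive and negative controls, were applied to PGC/ERR cells (2,000/well) and left 17.5 h at 37 C before CellTiter-Fluor detection.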
% is set by controls: 0 for no effect and ±100 for the full control effect.

CC(C)C[C@H]1C(=O)N2CCC[C@H]2[C@]2(O)O[C@](NC(=O)[C@@H]3C=C4c5cccc6[nH]c(Br)c(c56)C[C@H]4N(C)C3)(C(C)C)C(=O)N12
active: Potency [4] 16.8 µM | Potency [6] 16.2 µM | Potency [8] 18.4 µM | Potency [11] 16.4 µM
inactive: Potency [1] | Potency [2] | Potency [3] | outcome [5] | outcome [7] | Potency [9] | Potency [10] | Potency [12] | Potency [13] | Potency [14]

O=C(O)c1ccc(-n2nc(-c3ccccc3O)nc2-c2ccccc2O)cc1
active: Potency [8] 23.7 µM
inactive: Potency [1] | Potency [2] | Potency [15] | Potency [16] | Potency [17] | Potency [18] | Potency [19] | Potency [12] | Potency [14]

COc1ccc(C(=O)c2ccc(OC)cc2O)c(O)c1
active: Potency [9] 28.5 µM | Potency [18] 9.76 µM
inactive: Potency [1] | Potency [2] | Potency [15] | Potency [16] | Potency [17] | Potency [10] | Potency [19] | Potency [14]

Nc1cccc([N+](=O)[O-])c1
inactive: Potency [1] | Potency [2] | Potency [3] | Potency [8] | Potency [9] | Potency [16] | Potency [17] | Potency [10] | Potency [18] | Potency [19] | Potency [11] | Potency [12] | Potency [14]

Brc1c2ccccc2c(Br)c2ccccc12
inactive: activity change, negative = cytotoxicity [1] 0.822% [at 6.97 µM] | activity change, negative = cytotoxicity [2] 11.4% [at 8.39 µM] | activation [3] -1.37% [at 8.36 µM] | viability change, negative = cytotoxic [8] -0.56% [at 8.39 µM] | viability change, negative = cytotoxic [16] 3.16% [at 8.39 µM] | activity change, negative = cytotoxicity [17] 6.42% [at 8.39 µM] | activity, negative = inhibition [10] 22.1% [at 8.39 µM] | activation [18] 11.6% [at 8.39 µM] | viability change, negative = cytotoxic [19] 6.16% [at 8.39 µM] | activity, negative = inhibition [11] 52.5% [at 8.39 µM] | activation [13] -2.14% [at 8.39 µM] | activity change, negative = cytotoxicity [14] -13.7% [at 6.97 µM]

CCC(C)c1cc(C(C)(C)C)c(O)c(C(C)(C)C)c1 (stereo not given)
inactive: Potency [1] | Potency [2] | Potency [3] | Potency [8] | Potency [9] | Potency [16] | Potency [17] | Potency [19] | Potency [13] | Potency [14]

O=C(c1ccc(F)cc1)C1CCN(CCn2c(=S)[nH]c3ccccc3c2=O)CC1
active: Potency [8] 29.8 µM | Potency [14] 21.3 µM
inactive: Potency [1] | Potency [2] | Potency [15] | Potency [9] | Potency [16] | Potency [17] | Potency [10] | Potency [18] | Potency [13]

c1ccc(C(O[C@H]2CCCN(CCc3ccc4c(c3)OCO4)C2)c2ccccc2)cc1
inactive: Potency [1] | Potency [2] | Potency [8] | Potency [9] | Potency [16] | Potency [17] | Potency [19] | Potency [14]

CCCn1cnc2c1c(=O)n(CCCCC(C)=O)c(=O)n2C
inactive: Potency [1] | Potency [2] | Potency [4] | outcome [5] | Potency [6] | outcome [20] | outcome [7] | Potency [8] | Potency [16] | Potency [17] | Potency [10] | Potency [18] | Potency [19] | Potency [11] | Potency [12] | Potency [13] | Potency [14]

COc1ccnc(CS(=O)c2nc3ccc(OC(F)F)cc3[nH]2)c1OC (stereo not given)
inactive: Potency [1] | Potency [2] | Potency [8] | Potency [9] | Potency [16] | Potency [17] | Potency [10] | Potency [18] | Potency [19] | Potency [13] | Potency [14]

O=[N+]([O-])c1ccc(NCCO)c(OCCO)c1
active: Potency [8] 30.7 µM | Potency [16] 43.3 µM | Potency [17] 48.6 µM | Potency [19] 48.6 µM
inactive: Potency [1] | Potency [2] | Potency [9] | Potency [11] | Potency [12] | Potency [13] | Potency [14]

CN(C)c1ccc(CCO)cc1
inactive: Potency [1] | Potency [2] | Potency [8] | Potency [9] | Potency [16] | Potency [17] | Potency [18] | Potency [19] | Potency [14]
active: Potency [10] 27.1 µM

CCN(CC)CCNc1ccc(CNC=O)c2sc3ccc(OC)cc3c(=O)c12
inactive: Potency [2] | Potency [9] | Potency [13]
active: Potency [1] 3.09 µM | Potency [8] 7.7 µM | Potency [16] 8.63 µM | Potency [17] 8.63 µM | Potency [19] 6.11 µM | Potency [14] 24.5 µM

O=C(O)CNCC(=O)O
inactive: activity change, negative = cytotoxicity [1] 3.65% [at 6.97 µM] | activity change, negative = cytotoxicity [2] -1.04% [at 8.39 µM] | viability change, negative = cytotoxic [8] 2.9% [at 8.39 µM] | activity change, negative = inhibition [9] 2.59% [at 10.5 µM] | viability change, negative = cytotoxic [16] 4.87% [at 8.39 µM] | activity change, negative = cytotoxicity [17] 2.11% [at 8.39 µM] | activity, negative = inhibition [10] 15.5% [at 8.39 µM] | activation [18] -0.889% [at 8.39 µM] | viability change, negative = cytotoxic [19] 0.614% [at 8.39 µM] | activation [13] 4.36% [at 8.39 µM] | activity change, negative = cytotoxicity [14] -0.223% [at 6.97 µM]

CCN(CC)CCNC(=O)c1cc(Br)c(N)cc1OC
inactive: Potency [1] | Potency [2] | Potency [8] | Potency [9] | Potency [16] | Potency [17] | Potency [10] | Potency [18] | Potency [19] | Potency [12] | Potency [13] | Potency [14]

O=C(NCCO[N+](=O)[O-])c1cccnc1
inactive: Potency [1] | Potency [2] | Potency [8] | Potency [9] | Potency [16] | Potency [17] | Potency [10] | Potency [18] | Potency [19] | Potency [13] | Potency [14]
